Experimental findings from ChEMBL document CHEMBL4513216, “Probing the Open Global Health Chemical Diversity Library for Multistage-Active Starting Points for Next-Generation Antimalarials” (ACS Infect Dis, 2020) are described below.

Hit rate of the full screen: of about 69,000 compounds, about 8,600 (12%) showed an effect of 50% or more. Only a selection was taken, and strong results are over-represented in it overall.

This assay relates to Plasmodium berghei. As to the kind of experiment: Screen against P. berghei liver stage (PbLuc), transformed with Luciferase, at 10uM. It counts as functional, HepG2. Conditions: tested at 10 uM.
Turning to `Cc1ncc(CNC2CC(=O)N(CCc3ccc(F)cc3)C2)n1C` (stereo not drawn), the INHIBITION is 14.5%.
Take `CSCC(=O)N1CCCCC1Cn1cc(C)cn1` (stereo not drawn): the INHIBITION is recorded as -5.25%.
In the case of `CCc1noc(CN2C[C@@H]3CC[C@H]2CN(C2Cc4ccccc4C2)C3)n1` it was 12.8%.
In the case of `COc1ccc(C(=O)C2CCCN(Cc3cccc(F)c3)C2)c(OC)c1` (stereo not drawn) it was 76.9%; in that of `CCc1cc(NC2CCC(N)CC2)n2nc(C)c(C)c2n1` (stereo not drawn), 14.1%; in that of `COc1ccccc1C(=O)C1CCCN(c2cc(C#N)ccn2)C1` (stereo not drawn), 18.5%.
To `O=C(CSc1nnc(N2CCCC2)s1)NC(=O)Nc1ccccc1` belongs -22.405%; to `FC1(F)CCNCC12CCN(c1cccnc1)C2` (stereo not drawn), 33%; to `CCN1CCc2c(CNC(=O)c3nccn3C)cncc2C1`, 35.8%.
With `CCOC(=O)Cc1cs/c(=N/C(=O)COc2cnc(C)cc2O)[nH]1`, the INHIBITION amounted to -1.45%.
To `COc1ccccc1OCC(=O)NS(=O)(=O)c1cccnc1` belongs 29.8%; to `CC[S+](CC)[c-]1c(=O)[nH]c(=O)n(CCc2ccc(F)cc2)c1=O`, -17.6%; to `COCC(=O)N1CCC2(CCC2N(C)Cc2ccco2)CC1` (stereo not drawn), -28.2%.
To `CN(C)C(=O)COCC1CN(C2CCC2)Cc2ncn(C)c21` (stereo not drawn) belongs -19.1%; to `C[C@]1(O)CCN(Cc2ncccc2F)C[C@@H]1Oc1ccccc1`, -11.7%.
To `CCOC(=O)[C@]12CCCN(Cc3cccs3)C[C@H]1CN(CC(C)C)C2` belongs 60.3%; to `Cc1nc(C(=O)N2CCCC2c2noc(C)n2)c[nH]1` (stereo not drawn), 0.914%; to `O=C(N1CCCO1)[C@@]12CCO[C@@H]1CCN(C1CCCCC1)C2`, 13%.
For the molecule `COc1ccc(C(=O)C2CCCN(c3cc(C#N)ccn3)C2)cc1OC` (stereo not drawn), the INHIBITION is 42.1%.
In the case of `NC(=O)N1CCCN(C2CCc3ccc(F)cc32)CC1` (stereo not drawn) it was 84.2%.
In the case of `Fc1cnc(N2CCC3(CC2)CN(Cc2cccs2)CCO3)nc1` it was 60.3%; in that of `CN(Cc1ccccc1Br)C(=O)Cn1nc(-c2ccc(F)cc2)oc1=O`, 26.8%; in that of `O=C(CSc1nnc(N2CCOCC2)s1)NC(=O)Nc1ccccc1`, -1%.
To `O=C(CCn1cccc1)NCc1ccc(CN2CCCCCC2)o1` belongs 37.4%; to `O=C(c1nn(-c2ccccc2F)cc1O)N1CCCSCC1`, -21.7%.
With `CC1(C)CN(C(=O)Nc2cc(C(F)(F)F)c[nH]c2=O)CCO1`, the INHIBITION is on record as 4.97%.
Regarding `COc1ccc(CCNC(=O)CC(NC(N)=O)c2ccccc2)cc1` (stereo not drawn), the INHIBITION is recorded as 29.1%.
In the case of `COc1cc(NCc2ccncc2)c(-c2nn[nH]n2)cc1OC` it was -34.6%; in that of `CC(C)c1nc(C2CCCN(C(=O)c3ccc4c(c3)OCO4)C2)no1` (stereo not drawn), 45.1%.
In the case of `CNC(=O)C1CCCCN1C(=O)CCn1cnc2sccc2c1=O` (stereo not drawn) it was 52.6%.
Consider `CSCc1cccc(S(=O)(=O)N2CCCCC2)c1`, for which the INHIBITION worked out at 37.5%.
Turning to `Cn1c(C(=O)NC2CCCC2)nc2c1CCN(Cc1ccccc1)C2`, the INHIBITION was -18.5%.
In the case of `CCn1ccc2ccnc(CC3CN(C(=O)Cn4ccnc4C)C3)c21` it was 6.26%.
In the case of `COc1ccc(C)cc1-n1c(COC(C)C)n[nH]c1=O` it was 72.3%.
Take `Cn1c(=O)n(C)c2cc(NS(=O)(=O)Cc3cccc(F)c3)ccc21`: the INHIBITION is 18.6%.
In the case of `Cc1csc(N2CCCN(C(=O)c3csc(C)n3)CC2)n1` it was 37.9%; in that of `O=C(NCCNC(=O)C1Cc2cc(F)ccc2O1)C1CCCCC1` (stereo not drawn), -0.529%; in that of `CC(C)n1cnnc1C1CCCN(S(=O)(=O)CC2CCCC2)C1` (stereo not drawn), 76.5%.
In the case of `Cc1occc1CNC(=O)Nc1ccc2nc(N3CCOCC3)oc2c1` it was 25.8%.
To `Cc1cnn(CCNCc2ccc(OCc3cscn3)cc2)c1` belongs 85.1%; to `CC(C)NC(=O)N1C[C@H](OCc2cccnc2)[C@H]2COC[C@H]21`, -18.2%.
With `COc1ccc(C(=O)C2CCCN(CCc3ccccc3)C2)c(OC)c1` (stereo not drawn), the INHIBITION stood at 71.3%.
To `O=C([C@@H]1Cc2[nH]cnc2CN1Cc1cc2ccccc2o1)N1CCCC1` belongs -67.6%.
Consider `Cc1nc(NCCC23CCCN2CCC3)cc(C2CCCNC2)n1` (stereo not drawn), for which the INHIBITION is reported as -59.5%.
With `Cc1noc(C2CCN(Cn3cc(Cl)cn3)CC2)n1`, the INHIBITION turned out to be 37.9%.
With `Fc1ccccc1-c1noc2c1CN(CC1CC1)CC2`, the INHIBITION is 55.4%.
In the case of `CCC(CC)(CNC(=O)OC(C)(C)C)NC(=O)c1cnccn1` it was 67.4%; in that of `CC(C)n1ncc2cc(NC(=O)N3CCC(CO)CC3)cnc21`, 29.7%.
To `CO[C@@H]1CCN(Cc2c(C)noc2C)[C@@H]2CN(Cc3cccnc3)C[C@@H]21` belongs 22.6%; to `CC(C)c1nccn1C1CCCN(C(=O)c2cn3cccnc3n2)C1` (stereo not drawn), 1.78%; to `CC(C)=CCN1CCc2onc(-c3ccc(F)c(F)c3)c2C1`, 5.78%.
To `Cc1cc(O)nc(C2CCN(C(=O)CO)CC2)n1` belongs 30.55%; to `COc1ncc(Cl)c(NCc2ccc([S+](C)[O-])cc2)n1` (stereo not drawn), 61.1%.
On to `CN1CCN(C(=O)c2ncn3c2CN(C)S(=O)(=O)c2ccccc2-3)CC1`, for which the INHIBITION is reported as -79.8%.
With `Cc1nc[nH]c1CNC1CC(=O)N(CCc2cccc(Cl)c2)C1` (stereo not drawn), the INHIBITION was determined as 53.9%.
To `CN1CC(=O)N(C2CCNCC2)Cc2c(NC3CCC3)ncnc21` belongs -13%; to `O=C(O)[C@]12CCCN(Cc3cccs3)C[C@H]1CN(c1ncccn1)C2`, -7.24%; to `Cc1nccc(C2CCCCN2Cc2ccccc2)n1` (stereo not drawn), 20.8%.
To `CNC(=O)c1ccnc(N2CCCC(COc3cccc(C)c3)C2)c1` (stereo not drawn) belongs 47.2%; to `CN(C)S(=O)(=O)c1ccc(CNC(=O)C2CC(=O)N(C(C)(C)C)C2)cc1` (stereo not drawn), -3.305%.
Consider `O=C(CO)N1C[C@@H]2CC[C@H]1CN(C1Cc3ccccc3C1)C2`, for which the INHIBITION is 25.4%.
To `Fc1cc(CN2CCCC2Cn2cncn2)c2ncccc2c1` (stereo not drawn) belongs 11.8%.
To `CC(C)CN1CCCC(c2nc(O)c3cc(F)ccc3n2)C1` (stereo not drawn) belongs 20.1%.
